PubChem BioAssay (NCATS)
Inconclusive results are not listed. Calls of active or inactive are those of the source. Unless noted, calls come from the whole dose curve; as a rule, active = well fitted curve in the direction sought with a large enough effect; inconclusive = small, poorly fitted or top-dose-only effect, or another doubt; inactive = no such curve, though single readings can be large; an effect the other way counts as inactive or inconclusive.

What was measured:
[1] = target: Lysosomal acid glucosylceramidase (Homo sapiens) (UniProt P04062); assay: Glucocerebrosidase-p2 (AID 348; in the data active = potency below about 10 µM; note: potency is the fitted concentration of half-maximal effect); conditions: purified GBA, blue fluorogenic substrate, 40 min
Lysosomal acid glucosylceramidase (Homo sapiens), sequence (P04062 whole entry, looked up): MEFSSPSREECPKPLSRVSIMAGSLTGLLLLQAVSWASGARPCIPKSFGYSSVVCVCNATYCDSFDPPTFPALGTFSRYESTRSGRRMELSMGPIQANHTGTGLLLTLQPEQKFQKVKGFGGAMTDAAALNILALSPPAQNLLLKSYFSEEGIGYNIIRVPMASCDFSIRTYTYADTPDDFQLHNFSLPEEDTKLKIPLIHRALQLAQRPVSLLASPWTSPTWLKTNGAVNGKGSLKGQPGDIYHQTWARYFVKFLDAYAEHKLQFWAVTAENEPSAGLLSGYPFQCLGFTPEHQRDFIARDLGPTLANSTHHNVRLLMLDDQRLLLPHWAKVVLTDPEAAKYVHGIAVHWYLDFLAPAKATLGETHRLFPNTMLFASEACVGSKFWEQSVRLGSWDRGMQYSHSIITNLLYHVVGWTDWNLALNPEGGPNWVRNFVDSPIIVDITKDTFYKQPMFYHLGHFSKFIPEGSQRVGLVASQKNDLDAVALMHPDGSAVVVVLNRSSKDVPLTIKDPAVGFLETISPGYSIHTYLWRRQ
Summary of the method: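 Normal human glucocerebrosidase (0.2 nM) with blue fluorogenic substrate (80 uM final) in citrate/phosphate pH 5.9 with 10mM sodium taurocholate, 0.01% tween-20; 40 min RT, NaOH/glycine stop; fluorescence Ex 365/Em 440; AC50 from a titration from 0.6 nM upwards.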

[2] = AP1 Signaling Pathway (AID 357; active = well fitted curve in either direction with a large enough effect, not every such curve was filed as active;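 note: ME-180 reporter cells stimulated with EGF at its EC50 level; % is set by controls: 0 for no effect and ±100 for the full control effect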); conditions: ME-180 AP-1-bla reporter, EGF-induced, beta-lactamase ratio, 5 h; at 7.69 µM (top of the series) unless noted
Summary of the method: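 Read-out was the 460nm/530nm emission ratio (excitation 405nm) after CCF4 loading for 2.5 hours at room temperature. Cells carried an AP-1-driven beta-lactamase reporter, were stimulated with EC50 EGF plus compound for 5 hours, and AC50 values came from titrations.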

[3] = NFAT Signaling Pathway (AID 444; active = well fitted curve in either direction with a large enough effect, not every such curve was filed as active;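 note: carbachol stimulus at about its EC50 of 1 µM final; % is set by controls: 0 for no effect and ±100 for the full control effect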); conditions: Jurkat NFAT-bla M1, carbachol, beta-lactamase ratio, 5 h; at 7.69 µM (top of the series) unless noted
Summary of the method: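 Jurkat cells with NFAT-driven β-lactamase reporter and co-expressed M1 receptor, stimulated with carbachol (final 1 uM, ~EC50), compound titration, 5 h at 37 °C. CCF4 loaded 1 h at RT; 460/530 nm ratio gave %activity and AC50.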

[4] = Stat Signaling Pathway (AID 446; active = well fitted curve in either direction with a large enough effect, not every such curve was filed as active;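 note: ME-180 cervical cancer cells given 40 pM IL-6 alongside compound; SIE-controlled beta-lactamase reporter measured as 460/530 nm FRET emission ratio; % is set by controls: 0 for no effect and ±100 for the full control effect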); conditions: ME-180 (cervical carcinoma) SIE beta-lactamase reporter, IL-6 stimulated, 5 h; at 7.69 µM (top of the series) unless noted
Summary of the method: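 Overnight-plated ME-180 cells bearing a STAT Inducible Element beta-lactamase reporter; 5 h co-exposure to compound and 40 pM IL-6; values normalized to 300 pM IL-6 and 125 nM JAK inhibitor controls.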

[5] = target: Glucocorticoid receptor (Homo sapiens) (UniProt P04150); assay: GR-GFP Redistribution (AID 450;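 active = compounds whose dose series gives a full or clear partial fitted curve of increased nuclear translocation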; note: potency is the fitted concentration of half-maximal effect); conditions: U2OS GR-GFP nuclear translocation, laser cytometry, 2 h
Glucocorticoid receptor (Homo sapiens), sequence (P04150 whole entry, looked up, the tested form may be a part): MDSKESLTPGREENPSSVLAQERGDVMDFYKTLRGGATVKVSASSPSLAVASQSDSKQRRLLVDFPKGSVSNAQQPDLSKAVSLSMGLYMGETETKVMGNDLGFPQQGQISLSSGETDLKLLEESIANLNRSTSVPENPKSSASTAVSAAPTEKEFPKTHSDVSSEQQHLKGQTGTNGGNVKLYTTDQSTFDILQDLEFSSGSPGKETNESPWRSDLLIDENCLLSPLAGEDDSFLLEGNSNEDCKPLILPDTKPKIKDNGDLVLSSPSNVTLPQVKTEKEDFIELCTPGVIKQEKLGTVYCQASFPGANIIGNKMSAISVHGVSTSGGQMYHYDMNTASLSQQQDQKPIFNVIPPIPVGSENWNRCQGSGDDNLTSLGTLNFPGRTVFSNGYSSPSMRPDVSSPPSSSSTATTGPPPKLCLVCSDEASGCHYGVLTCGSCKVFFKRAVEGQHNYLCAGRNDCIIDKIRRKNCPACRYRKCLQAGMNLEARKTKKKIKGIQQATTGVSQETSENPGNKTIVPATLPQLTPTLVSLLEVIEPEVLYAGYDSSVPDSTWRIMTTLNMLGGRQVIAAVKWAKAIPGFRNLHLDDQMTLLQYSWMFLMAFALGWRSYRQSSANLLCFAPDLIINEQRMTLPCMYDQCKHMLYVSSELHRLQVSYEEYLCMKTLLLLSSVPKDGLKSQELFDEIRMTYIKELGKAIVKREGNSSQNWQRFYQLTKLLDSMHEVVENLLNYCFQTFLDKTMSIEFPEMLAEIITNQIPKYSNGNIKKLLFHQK

[6] = target: Glucocorticoid receptor (Homo sapiens) (UniProt P04150); assay: GR-EFC Redistribution (AID 451; calls by dose curve; note: potency is the fitted concentration of half-maximal effect); conditions: CHO-K1 GR-EFC translocation, beta-gal luminescence, 2 h
Summary of the method: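 CHO-K1 cells expressing nuclear EA and GR-ED fragments of b-gal; compounds titrated up to 46 uM final, 2 h at 37 C. GR nuclear translocation read as complemented b-gal luminescence after 1 h RT detection.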

[7] = target: Mitogen-activated protein kinase 10 (Mus musculus) (UniProt Q61831); assay: JNK3 AlphaScreen Assay (AID 530; active = well fitted curve in either direction with a large enough effect, not every such curve was filed as active;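 note: kinase came from lysate of stimulated human HepG2 cells; signal reports phosphorylation of biotinylated GST-cJun 1-79 at Ser73 with 10 µM ATP; % is set by controls: 0 for no effect and ±100 for the full control effect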)
Summary of the method: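 Activity was read by AlphaScreen after JNK3-containing HepG2 lysate (cytokine pre-activated) phosphorylated biotinylated GST-cJun with 10 uM ATP at room temperature. Phospho-Ser73 cJun antibody with Protein-A acceptor beads provided detection.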

[8] = target: 3',5'-cyclic-AMP phosphodiesterase 4B (Homo sapiens) (UniProt Q07343); assay: qHTS Assay for Inhibitors of PDE-IV (AID 607; active = well fitted activation curve with a large enough effect in the main read-out, with a control signal flat, not every such curve was filed as active; note: % of control where 0% means no effect)
3',5'-cyclic-AMP phosphodiesterase 4B (Homo sapiens), sequence (Q07343 whole entry, looked up): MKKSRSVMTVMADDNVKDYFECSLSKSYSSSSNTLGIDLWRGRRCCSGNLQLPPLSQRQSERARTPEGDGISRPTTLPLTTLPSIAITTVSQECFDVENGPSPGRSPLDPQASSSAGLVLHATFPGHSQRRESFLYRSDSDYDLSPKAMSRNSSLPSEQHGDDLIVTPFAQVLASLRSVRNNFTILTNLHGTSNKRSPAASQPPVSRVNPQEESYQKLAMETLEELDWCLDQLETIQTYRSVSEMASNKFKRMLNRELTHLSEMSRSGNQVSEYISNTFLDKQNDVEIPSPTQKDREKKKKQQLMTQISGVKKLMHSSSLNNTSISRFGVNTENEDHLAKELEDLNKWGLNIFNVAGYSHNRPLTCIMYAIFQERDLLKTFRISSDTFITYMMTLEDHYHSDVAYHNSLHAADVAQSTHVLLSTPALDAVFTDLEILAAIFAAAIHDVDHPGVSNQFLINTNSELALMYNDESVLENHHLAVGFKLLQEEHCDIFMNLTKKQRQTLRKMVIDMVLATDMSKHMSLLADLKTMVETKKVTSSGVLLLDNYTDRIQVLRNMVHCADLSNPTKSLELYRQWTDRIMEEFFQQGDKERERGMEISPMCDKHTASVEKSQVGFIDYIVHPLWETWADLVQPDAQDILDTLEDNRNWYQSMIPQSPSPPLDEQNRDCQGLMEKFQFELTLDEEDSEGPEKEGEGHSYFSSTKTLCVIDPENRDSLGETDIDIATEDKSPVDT
Summary of the method: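 Live HEK293 cells with a modified cyclic nucleotide-gated (CNG) channel report intracellular cAMP via membrane-potential dye fluorescence (ex 535/em 590 nm). Endogenous PDE-IV was targeted. Compounds were tested at up to 22.9 uM final; RO 20-1724 100 uM served as control.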

[9] = Confirmation and Secondary Assay for Modulators of Hemoglobin Beta Chain Splicing at IVS2 654 locus (AID 910);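 note: HeLa cells stably carrying EGFP split by mutant beta-globin IVS2-654 intron; % of control where 0% means no effect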
Summary of the method: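 HeLa cells stably expressing EGFP interrupted by β-globin IVS2-654 intron, seeded overnight in Opti-MEM/2% FCS, then treated 2 days at 37 °C. Restored splicing read as total peak GFP intensity per well by laser scanning cytometry (488 nm excitation, 500–520 nm emission); 500 nM antisense PNA as control.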

[10] = Confirmation and Secondary Assay for Modulators of Hemoglobin Beta Chain Splicing at IVS2 705 locus (AID 930);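 note: HeLa cells stably expressing the EGFP-705 splicing reporter; % of control where 0% means no effect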
Summary of the method: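 Restored EGFP fluorescence after 2-day compound exposure reports splicing correction in IVS2-705 EGFP reporter HeLa cells; positive control was 500 nM splice-blocking PNA oligo. Signal measured as well total peak GFP intensity (488 nm excitation).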

[11] = qHTS Assay for Lipid Storage Modulators (AID 1519; calls by dose curve); conditions: Drosophila S3 cells, BODIPY lipid droplet/cell ratio, laser cytometry, cells loaded with oleic acid; for activity change, negative = inhibition: at 57.5 µM (top of the series)
Summary of the method: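 Cells seeded at 5,000 per well were treated with compounds over a concentration series and loaded with oleic acid (400 uM, as added). Lipid droplet fluorescence (488 nm excitation, 500-530 nm channel) was read by laser-scanning cytometry and normalized to 20 uM Triacsin C.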

[12] = Counterscreen qHTS for small molecule stabilizers of the endoplasmic reticulum resident proteome: GLuc-NoTag assay (AID 1508627);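 note: 0% = thapsigargin alone and -100% = DMSO vehicle control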
Summary of the method: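 Counterscreen line: SH-SY5Y-GLuc-NoTag. Seed, 5 h; compound, 19 h; thapsigargin 100 nM, 4 h; 37C/5% CO2. Readout: secreted GLuc luminescence, coelenterazine 0.07x final, no lysis.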

[13] = Confirmatory qHTS for small molecule stabilizers of the endoplasmic reticulum resident proteome: Secreted ER Calcium Modulated Protein (SERCaMP) assay (AID 1508628); note: nearly all actives have a fitted effect of over 40% in size; note: potency is the fitted concentration of half-maximal effect
Summary of the method: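 Reporter secretion upon ER calcium depletion (100 nM thapsigargin, 4 h, 37C) is measured as medium luminescence with coelenterazine, after 16 h compound pretreatment of SH-SY5Y-GLuc-SERCaMP cells; primary at three concentrations up to 38.3 uM, follow-up at 11 (up to 76.6 uM).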

[14] = target: Cytochrome P450 1A2 (Homo sapiens) (UniProt P05177); assay: p450-cyp1a2 (AID 410; calls by dose curve; note: potency is the fitted concentration of half-maximal effect)
Cytochrome P450 1A2 (Homo sapiens), sequence (P05177 whole entry, looked up): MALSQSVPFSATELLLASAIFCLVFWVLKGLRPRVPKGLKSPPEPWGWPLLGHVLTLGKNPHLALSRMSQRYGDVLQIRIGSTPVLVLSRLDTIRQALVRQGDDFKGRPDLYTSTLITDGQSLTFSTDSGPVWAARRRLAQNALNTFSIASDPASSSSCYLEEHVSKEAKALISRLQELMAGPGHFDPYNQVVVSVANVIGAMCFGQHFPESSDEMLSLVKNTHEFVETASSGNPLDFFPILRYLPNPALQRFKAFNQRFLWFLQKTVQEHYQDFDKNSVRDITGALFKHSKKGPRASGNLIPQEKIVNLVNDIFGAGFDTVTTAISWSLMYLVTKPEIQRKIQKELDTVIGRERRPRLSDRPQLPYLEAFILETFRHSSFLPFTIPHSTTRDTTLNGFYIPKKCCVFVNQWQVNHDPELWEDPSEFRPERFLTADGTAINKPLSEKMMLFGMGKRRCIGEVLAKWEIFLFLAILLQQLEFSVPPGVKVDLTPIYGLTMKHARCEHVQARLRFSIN
Summary of the method: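 Luminescent demethylation readout: Luciferin-ME (100uM, equal to Km) turned over by 20nM CYP1A2 for 60 min at room temperature after NADPH regeneration addition, following 10 min compound preincubation. Normalization used 57 uM furafylline as full inhibition.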

[15] = target: Cytochrome P450 3A4 (Homo sapiens) (UniProt P08684); assay: qHTS Assay for Activators of Cytochrome P450 3A4 (AID 885); note: nearly all actives have a fitted effect of over 65% in size
Cytochrome P450 3A4 (Homo sapiens), sequence (P08684 whole entry, looked up): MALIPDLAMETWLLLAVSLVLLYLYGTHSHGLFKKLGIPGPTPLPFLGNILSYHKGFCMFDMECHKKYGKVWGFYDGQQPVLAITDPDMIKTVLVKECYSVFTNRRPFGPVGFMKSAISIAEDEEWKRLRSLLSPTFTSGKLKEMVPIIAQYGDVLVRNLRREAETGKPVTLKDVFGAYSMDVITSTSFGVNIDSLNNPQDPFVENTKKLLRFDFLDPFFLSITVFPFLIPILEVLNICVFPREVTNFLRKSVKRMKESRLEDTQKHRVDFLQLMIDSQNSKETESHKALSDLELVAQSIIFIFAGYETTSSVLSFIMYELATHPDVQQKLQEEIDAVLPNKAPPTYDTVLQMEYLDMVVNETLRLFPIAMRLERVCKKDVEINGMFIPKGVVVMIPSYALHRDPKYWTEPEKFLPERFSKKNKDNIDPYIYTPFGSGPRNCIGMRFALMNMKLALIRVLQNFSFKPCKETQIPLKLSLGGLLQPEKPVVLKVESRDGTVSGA
Summary of the method: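 Using 20nM recombinant human CYP3A4 in potassium phosphate (200mM), substrate Luciferin-PPXE at 25uM, luminescent luciferin detection followed a 60-min RT NADPH reaction; data scaled to 57 uM ketoconazole.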

[16] = target: Cytochrome P450 2D6 (Homo sapiens) (UniProt P10635); assay: qHTS Assay for Inhibitors and Substrates of Cytochrome P450 2D6 (AID 891); note: potency is the fitted concentration of half-maximal effect; nearly all actives have a fitted effect of over 60% in size
Cytochrome P450 2D6 (Homo sapiens), sequence (P10635 whole entry, looked up): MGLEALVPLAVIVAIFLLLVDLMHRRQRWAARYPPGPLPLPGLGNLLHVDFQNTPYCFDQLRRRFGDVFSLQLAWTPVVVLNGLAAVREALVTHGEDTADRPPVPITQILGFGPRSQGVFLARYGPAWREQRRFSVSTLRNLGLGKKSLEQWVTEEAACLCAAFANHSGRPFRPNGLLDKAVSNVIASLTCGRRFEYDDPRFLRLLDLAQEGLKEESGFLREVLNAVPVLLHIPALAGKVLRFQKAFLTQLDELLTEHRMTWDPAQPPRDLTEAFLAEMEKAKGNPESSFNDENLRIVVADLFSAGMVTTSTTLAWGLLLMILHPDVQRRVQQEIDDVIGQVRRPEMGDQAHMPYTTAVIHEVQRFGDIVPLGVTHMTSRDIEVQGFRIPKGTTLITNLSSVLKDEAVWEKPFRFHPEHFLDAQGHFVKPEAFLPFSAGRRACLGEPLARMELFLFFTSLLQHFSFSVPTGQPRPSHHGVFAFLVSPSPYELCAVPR
Summary of the method: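 Luminescent read-out of luciferin formed by 5 nM human CYP2D6 demethylating 30 uM Luciferin-ME EGE (Km level) over 60 min at room temperature after NADPH regeneration addition. Data normalized to full inhibition by 1.43 uM quinidine.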

[17] = target: Ubiquitin carboxyl-terminal hydrolase 1 (Homo sapiens) (UniProt O94782); assay: Inhibitors of USP1/UAF1: Pilot qHTS (AID 504865); note: nearly all actives have a fitted effect of over 35% in size; note: potency is the fitted concentration of half-maximal effect
Ubiquitin carboxyl-terminal hydrolase 1 (Homo sapiens), sequence (O94782 whole entry, looked up): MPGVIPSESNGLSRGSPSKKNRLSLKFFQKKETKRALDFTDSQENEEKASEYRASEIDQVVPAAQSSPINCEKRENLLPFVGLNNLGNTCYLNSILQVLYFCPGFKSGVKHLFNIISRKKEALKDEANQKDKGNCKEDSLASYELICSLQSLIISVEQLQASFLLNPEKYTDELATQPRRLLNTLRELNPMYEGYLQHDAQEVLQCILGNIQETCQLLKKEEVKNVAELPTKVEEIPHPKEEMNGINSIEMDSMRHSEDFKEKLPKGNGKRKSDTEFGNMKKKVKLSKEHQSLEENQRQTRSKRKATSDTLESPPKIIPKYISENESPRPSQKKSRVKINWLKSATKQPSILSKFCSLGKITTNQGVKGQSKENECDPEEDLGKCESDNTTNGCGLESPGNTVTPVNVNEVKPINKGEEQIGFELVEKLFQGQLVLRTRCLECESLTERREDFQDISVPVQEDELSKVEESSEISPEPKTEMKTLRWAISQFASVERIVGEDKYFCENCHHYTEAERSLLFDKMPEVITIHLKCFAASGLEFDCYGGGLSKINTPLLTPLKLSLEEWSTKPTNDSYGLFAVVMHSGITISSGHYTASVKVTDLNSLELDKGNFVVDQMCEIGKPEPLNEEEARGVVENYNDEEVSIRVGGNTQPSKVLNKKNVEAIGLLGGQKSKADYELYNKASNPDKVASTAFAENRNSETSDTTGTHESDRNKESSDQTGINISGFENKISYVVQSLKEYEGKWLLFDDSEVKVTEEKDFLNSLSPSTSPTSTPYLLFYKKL
Summary of the method: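 1nM USP1/UAF1 + cpd, 15 min RT; start w/ Ub-Rho 150nM final; kinetic FL 480/540 nm, 6 reads q60 s. Buffer 50mM HEPES pH 7.8, 0.5mM EDTA, 1mM TCEP, 0.01% Tween-20, 0.1 mg/ml BSA.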

[18] = Cell Viability qHTS for small molecule stabilizers of the endoplasmic reticulum resident proteome (AID 1508629); conditions: cell viability counter-screen, 100 nM thapsigargin for final 4 h
[19] = target: Dual specificity protein kinase CLK4 (Homo sapiens) (UniProt Q9HAZ1); assay: qHTS Assay for Inhibitors of CDC-like Kinase 4 (Kinase-Glo Assay) (AID 1770); note: % is set by controls: 0 for no effect and ±100 for the full control effect; nearly all actives have a fitted effect of over 65% in size
Dual specificity protein kinase CLK4 (Homo sapiens), sequence (Q9HAZ1 whole entry, looked up): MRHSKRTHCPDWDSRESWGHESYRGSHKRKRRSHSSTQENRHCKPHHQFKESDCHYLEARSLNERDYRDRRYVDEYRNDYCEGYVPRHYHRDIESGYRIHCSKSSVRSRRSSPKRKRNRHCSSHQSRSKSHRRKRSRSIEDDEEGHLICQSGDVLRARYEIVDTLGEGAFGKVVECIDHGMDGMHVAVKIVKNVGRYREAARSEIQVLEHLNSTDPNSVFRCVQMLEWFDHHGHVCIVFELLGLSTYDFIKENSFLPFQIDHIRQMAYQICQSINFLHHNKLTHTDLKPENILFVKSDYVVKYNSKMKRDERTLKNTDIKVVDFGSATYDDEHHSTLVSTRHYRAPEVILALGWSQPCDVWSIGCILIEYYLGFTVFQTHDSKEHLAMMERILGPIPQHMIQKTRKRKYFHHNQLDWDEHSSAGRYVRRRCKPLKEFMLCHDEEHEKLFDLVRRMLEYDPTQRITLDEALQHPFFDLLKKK
Summary of the method: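 Readout: Kinase-Glo luminescence from ATP left after a 4.5 h room-temperature reaction of 25 nM Clk4 with 100 uM RS peptide and 1 uM ATP (final). Buffer: 25 mM Tris pH 7.5, 10 mM MgCl2.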

[20] = target: Dual specificity protein kinase CLK4 (Homo sapiens) (UniProt Q9HAZ1); assay: qHTS Assay for Inhibitors of CDC-like Kinase 4 (ADP-Glo Assay) (AID 1771); note: % is set by controls: 0 for no effect and ±100 for the full control effect; nearly all actives have a fitted effect of over 70% in size
Summary of the method: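 ADP production was read by ADP-Glo luminescence after residual ATP depletion, following 1 h room-temperature reaction of 25 nM Clk4, 1 uM ATP and 100 uM RS peptide with MgCl2, EGTA, DTT and Triton X-100.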

[21] = target: Dual specificity protein kinase CLK4 (Homo sapiens) (UniProt Q9HAZ1); assay: qHTS Assay for Inhibitors of CDC-like Kinase 4 (ADP-FP Assay) (AID 1795);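 note: recombinant human CLK4 phosphorylating RS repeat peptide at 1 µM ATP; % is set by controls: 0 for no effect and ±100 for the full control effect; nearly all actives have a fitted effect of over 60% in size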
Summary of the method: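 FP readout: Orange Transcreener ADP2 tracer (4 nM) plus ADP antibody, read after 30 min at room temperature. Kinase step: 6.25 nM Clk4, 100 uM RS peptide, 1 uM ATP, pH 7.5, 1 h.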

[22] = measured here: cell count channel max response
[23] = measured here: lipid channel max response

Cc1noc(C)c1-c1nc(N2CCNCC2)c2ccccc2n1
19.2%: max response [11, 23]
inactive: Potency [1] > 11.4 µM | activity change, negative = inhibition [2] 18.5% | activity change, negative = inhibition [3] -3.25% | activity, negative = inhibition [4] 13.9% | Potency [5] > 46 µM | Potency [6] > 46 µM | outcome [7] | Potency [8] | outcome [9] | outcome [10] | activity change, negative = inhibition [11] 9.99% | Potency [12]
active: Potency [13] 14.1 µM
11.4%: max response [11, 22]

COc1ccccc1CNc1ncnc2ccc(-c3ccccc3CN(C)C)cc12
inactive: Potency [1] > 11.4 µM | activity change, negative = inhibition [2] -6.09% | activity, negative = inhibition [4] -9.28% | Potency [5] > 46 µM | Potency [6] > 46 µM | outcome [7] | Potency [15] | outcome [9] | outcome [10] | activity change, negative = inhibition [11] 5.99% | Potency [17] | Potency [12]
3.46%: max response [11, 23]
active: Potency [14] 15.8 µM | Potency [16] 2.51 µM | Potency [13] 10 µM
-1.21%: max response [11, 22]

CN(C)c1ncc2nc(CCc3ccccc3)c(=O)n(C[C@H]3CCCO3)c2n1
active: Potency [13] 39.8 µM
inactive: Potency [1] > 11.4 µM | activity change, negative = inhibition [2] -3.01% | activity change, negative = inhibition [3] -1.26% | activity, negative = inhibition [4] 1.42% | Potency [5] > 9.22 µM | Potency [6] > 46 µM | outcome [7] | Potency [12] | max response [18] 23.4%

COc1ccc(Oc2ncc3nc(-c4cc(F)cc(F)c4)c(=O)n(CCC#N)c3n2)cc1
inactive: Potency [1] > 11.4 µM | activity change, negative = inhibition [2] -6.65% | activity change, negative = inhibition [3] -14.9% | activity, negative = inhibition [4] -11.4% | Potency [5] > 9.22 µM | Potency [6] > 46 µM | Potency [8] | Potency [12] | max response [18] -0.74%
active: Potency [13] 31.6 µM

Cc1ccc(C(=O)N/C(=C\c2cccs2)c2nc3ccccc3[nH]2)cc1
inactive: Potency [12] | Potency [13] | max response [18] 8.84%

Cc1ccccc1-c1nc(N2CCN(C)CC2)c2ccccc2n1
inactive: Potency [1] > 11.4 µM | activity change, negative = inhibition [2] 5.49% | activity change, negative = inhibition [3] 0.11% | activity, negative = inhibition [4] 0.381% | Potency [5] > 46 µM | Potency [6] > 46 µM | outcome [7] | Potency [15] | Potency [19] | Potency [20] | Potency [21] | Potency [12]
active: Potency [14] 3.98 µM | Potency [17] 28.2 µM | Potency [13] 20 µM
